Molecules are shown by their SMILES. Inconclusive results are not listed. Entries that show only a call come without a potency. The source made the active and inactive calls. Calls come from the whole dose curve; as a rule, active = well fitted curve in the direction sought with a large enough effect; inconclusive = small, poorly fitted or top-dose-only effect, or another doubt; inactive = no such curve, though single readings can be large; an effect the other way counts as inactive or inconclusive.
Potency is the fitted concentration of half-maximal effect.

The first assay deals with Aldehyde dehydrogenase 1A1 (Homo sapiens) (UniProt P00352). The assay can be described thus: qHTS for Inhibitors of the Aldehyde Dehydrogenase Family (ALDH1A1) Confirmatory screens (AID 2061316). Note: nearly all actives have a fitted effect of over 65% in size. As to conditions: ALDH inhibition qHTS; series mostly up to 47.3 µM.
On to `Cc1ncc(CNC(=O)N(CCCl)N=O)c(N)n1`, for which the Potency entry is “inactive”.

For `O=[N+]([O-])c1ccc2nc(N3CCNCC3)ccc2c1`, the Potency is 15.9 µM (active).

Turning to `C[C@]12Cc3cn4c(nc3C=C1CCC1C2CC[C@@]2(C)[C@H]1CC[C@@]2(O)C#N)nc1ccccc14` (stereo partly specified), the Potency is 12.7 µM (active).

With `CCOC(=O)c1ncn2c1[C@@H]1CCCN1C(=O)c1cc(OC)ccc1-2`, the Potency result is “inactive”.

System in the next assay: not listed separately
The assay can be described thus: BET inhibitor-based combinations targeting novel dependencies in MECOM-rearranged (r) AML: MV-4-11 cell line (AID 2202233). Note: nearly all actives have a fitted effect of over 45% in size. The settings on record: MV-4-11 AML viability, CellTiter-Glo luminescence, 48 h; series mostly up to 46 µM. A digest of the protocol:
(§1)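 Each compound is tested in an 11-point concentration series against 500 seeded cells/well for 48 hr. The luminescent viability signal is normalized to DMSO and blank wells, then reduced to AUC and a cell-line-centred Z-AUC.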
(Cellular ATP, detected with luciferase, serves as a proxy for viable cell number.)
On to `NCC1(CC(=O)O)CCCCC1`, for which the outcome was inactive.

With `O=P1(N(CCCl)CCCl)NCCCO1` (stereo unspecified), the Potency result is “inactive”.

As for `CC[C@@]1(O)C(=O)OCc2c1cc1n(c2=O)Cc2cc3ccccc3nc2-1`, the Potency is 0.0074 µM (active).

Turning to `CC(=O)c1c(O)c(C)c(O)c(Cc2c(O)c3c(c(C(=O)/C=C/c4ccccc4)c2O)OC(C)(C)C=C3)c1O`, the Potency entry was “inactive”.

Turning to `COc1ccc(C(=O)N2CCCC2=O)cc1`, the Potency result is “inactive”.

With `Cc1cccc(C)c1NC(=O)CN1CCCC1=O`, the Potency entry was “inactive”.

As to `CNCC(O)c1ccc(O)cc1` (stereo unspecified), the Potency result is “inactive”.

System in a further assay: not listed separately
The assay can be described thus: BET inhibitor-based combinations targeting novel dependencies in MECOM-rearranged (r) AML: HNT-34 cell line (AID 2202234). Note: nearly all actives have a fitted effect of over 35% in size. The settings on record: HNT-34 AML viability, CellTiter-Glo luminescence, 48 h; series mostly up to 46 µM. Put shortly: as §1
Turning to `O=P1(N(CCCl)CCCl)NCCCO1` (stereo unspecified), the Potency result is “inactive”.

As to `CC[C@@]1(O)C(=O)OCc2c1cc1n(c2=O)Cc2cc3ccccc3nc2-1`, the Potency was 0.0053 µM (active).

In the case of `CCCN1CCO[C@@H]2c3cc(O)ccc3OC[C@H]21`, the Potency entry is “inactive”.

Consider `COc1ccc(C(=O)N2CCCC2=O)cc1`, for which the Potency result is “inactive”.

For `Cc1cccc(C)c1NC(=O)CN1CCCC1=O`, the Potency result is “inactive”.

System in another assay: not listed separately
The assay can be described thus: BET inhibitor-based combinations targeting novel dependencies in MECOM-rearranged (r) AML: UCSD-AML1 cell line (AID 2202235). Note: nearly all actives have a fitted effect of over 40% in size. As to conditions: UCSD-AML1 AML cells viability, CellTiter-Glo, 48 h; series mostly up to 46 µM. A digest of the protocol: as §1
In the case of `Cn1c(CCCC(=O)O)nc2cc(N(CCCl)CCCl)ccc21`, the Potency is 18.6 µM (active).

As for `CCCN1CCO[C@@H]2c3cc(O)ccc3OC[C@H]21`, the Potency entry is “inactive”.

For the compound `COc1ccc(C(=O)N2CCCC2=O)cc1`, the Potency entry was “inactive”.

For `CNCC(O)c1ccc(O)cc1` (stereo unspecified), the Potency entry is “inactive”.

System in the next assay: not listed separately
The assay can be described thus: BET inhibitor-based combinations targeting novel dependencies in MECOM-rearranged (r) AML: AML-191 cell line (AID 2202236; note: nearly all actives have a fitted effect of over 35% in size). As to conditions: AML-191 viability, CellTiter-Glo luminescence, 48 h; series mostly up to 46 µM. Put shortly: (§2)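 A 48 hr incubation preceded viability reading by CellTiter-Glo, with 15 min room-temperature development. Dose series had 11 points; normalization used DMSO and empty wells; AUC was computed and mean-centered per line as Z-AUC.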
In the case of `Cn1c(CCCC(=O)O)nc2cc(N(CCCl)CCCl)ccc21`, the Potency is 16.6 µM (active).

In the case of `O=P1(N(CCCl)CCCl)NCCCO1` (stereo unspecified), the Potency entry was “inactive”.

For the compound `CC[C@@]1(O)C(=O)OCc2c1cc1n(c2=O)Cc2cc3ccccc3nc2-1`, the Potency was 0.0209 µM (active).

In the case of `COc1ccc(C(=O)N2CCCC2=O)cc1`, the Potency result was “inactive”.

For `Cc1cccc(C)c1NC(=O)CN1CCCC1=O`, the Potency result was “inactive”.

System in the next assay: not listed separately
The assay can be described thus: BET inhibitor-based combinations targeting novel dependencies in MECOM-rearranged (r) AML: AML-194 cell line (AID 2202237; note: nearly all actives have a fitted effect of over 40% in size). As to conditions: AML-194 (MECOM-r AML) viability, CellTiter-Glo, 48 h; series mostly up to 46 µM. A digest of the protocol:
as §2
Take `Cn1c(CCCC(=O)O)nc2cc(N(CCCl)CCCl)ccc21`: the Potency is 20.9 µM (active).

Take `O=P1(N(CCCl)CCCl)NCCCO1` (stereo unspecified): the Potency result is “inactive”.

As for `CCCN1CCO[C@@H]2c3cc(O)ccc3OC[C@H]21`, the Potency entry is “inactive”.

Take `CC(=O)c1c(O)c(C)c(O)c(Cc2c(O)c3c(c(C(=O)/C=C/c4ccccc4)c2O)OC(C)(C)C=C3)c1O`: the Potency entry was “inactive”.

Consider `COc1ccc(C(=O)N2CCCC2=O)cc1`, for which the Potency entry is “inactive”.

Take `CNCC(O)c1ccc(O)cc1` (stereo unspecified): the Potency entry is “inactive”.

For the origin of these results see PubChem BioAssay (NCATS).
